# Only some compounds are listed: those with a hit (about 3% of all), similar ones and a draw of the others.
# Epigenetic mod – epigenetic modulators derepressing GFP locus in mouse cells; mouse C127i GFP locus derepression, cytometry, 30 h; Potency, µM (series often up to 46.1 µM), for inactives: at the top dose GFP derepression (activation); actives 0.09% (n = 68,000); further: % of control where 0% means no effect
#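 Read-out is the number of GFP-positive cells, scored as fluorescent objects 20 to 120 um wide, reflecting derepression of a silenced CMV-GFP reporter in murine C127i cells after 30 h compound exposure at 37 C.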
# Hsp90 Hop PPI – changes Hsp90-Hop TPR2A binding signal, up or down. AlphaScreen TPR2A-His6 binding biotin-Hsp90 C-terminal peptide. AID 595. Potency, µM (series often up to 57 µM), for inactives: top-dose activity change, negative = inhibition. actives 0.44% (n = 71,000); active means well fitted curve in either direction with a large enough effect; inconclusive means small, poorly fitted or top-dose-only effect, or another doubt; further: potency means the concentration at half of the fitted maximal effect; on the % scale 0 is the no-effect control and ±100 the full control effect
# ERK AVP inh – inhibitors of vasopressin-stimulated ERK signaling pathway; HEK293-V1b, vasopressin-stimulated pERK AlphaScreen; actives 0.99% (n = 72,000); AID 995; Potency, µM (highest dose often 57.5 µM), without a hit: top-dose activity, negative = inhibition, hits mostly inhibitors; further: potency means the concentration at half of the fitted maximal effect; on the % scale 0 is the no-effect control and ±100 the full control effect; nearly all actives have a fitted effect of over 55% in size
#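 Phosphorylated ERK1/2 detected via AlphaScreen bead proximity in lysates of V1b-expressing HEK293 cells given 25 nM vasopressin for 5 min after 30 min compound exposure (37 °C). AC50 from Hill equation; basal DMSO 0%, vasopressin 100%.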
# UbGFP stabilizer – ubiquitin-GFP accumulation via proteasome inhibition; Ubiquitin-GFP reporter cells, proteasome inhibition, GFP fluorescence; response scale: untreated = 0%, 10 µM MG-132 = 100%; Potency, µM (highest dose often 45.9 µM), without a hit: top-dose activation (GFP accumulation), usual class: activators; AID 526; 67,000 tested, under 10 active; active means well fitted activation curve with a large enough effect, not every such curve was filed as active; inconclusive means small, poorly fitted or top-dose-only effect, or another doubt; inactive means no such curve, though single readings can be large or run the other way; further: potency means the concentration at half of the fitted maximal effect
#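 Proteasome blockade was scored as a rise in GFP-expressing U2OS cells carrying a ubiquitin(G76V)-GFP construct, imaged after 4 hr compound treatment at 37 °C across a 46 uM–2.9 nM series.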
# Tau filament bind – binds recombinant human tau filaments. actives 2% (n = 71,000). P10636. Potency, µM (highest dose often 57.1 µM), without a hit: at the top dose activity change, negative = inhibition. recombinant tau filaments, thioflavin S fluorescence, 15 h; filaments grown with octadecylsulfate alongside compound;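 further: potency means the concentration at half of the fitted maximal effect; on the % scale 0 is the no-effect control and ±100 the full control effect; actives lower thioflavin S fluorescence by blocking filaments or displacing dye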
# Target sequence (P10636 whole entry, looked up): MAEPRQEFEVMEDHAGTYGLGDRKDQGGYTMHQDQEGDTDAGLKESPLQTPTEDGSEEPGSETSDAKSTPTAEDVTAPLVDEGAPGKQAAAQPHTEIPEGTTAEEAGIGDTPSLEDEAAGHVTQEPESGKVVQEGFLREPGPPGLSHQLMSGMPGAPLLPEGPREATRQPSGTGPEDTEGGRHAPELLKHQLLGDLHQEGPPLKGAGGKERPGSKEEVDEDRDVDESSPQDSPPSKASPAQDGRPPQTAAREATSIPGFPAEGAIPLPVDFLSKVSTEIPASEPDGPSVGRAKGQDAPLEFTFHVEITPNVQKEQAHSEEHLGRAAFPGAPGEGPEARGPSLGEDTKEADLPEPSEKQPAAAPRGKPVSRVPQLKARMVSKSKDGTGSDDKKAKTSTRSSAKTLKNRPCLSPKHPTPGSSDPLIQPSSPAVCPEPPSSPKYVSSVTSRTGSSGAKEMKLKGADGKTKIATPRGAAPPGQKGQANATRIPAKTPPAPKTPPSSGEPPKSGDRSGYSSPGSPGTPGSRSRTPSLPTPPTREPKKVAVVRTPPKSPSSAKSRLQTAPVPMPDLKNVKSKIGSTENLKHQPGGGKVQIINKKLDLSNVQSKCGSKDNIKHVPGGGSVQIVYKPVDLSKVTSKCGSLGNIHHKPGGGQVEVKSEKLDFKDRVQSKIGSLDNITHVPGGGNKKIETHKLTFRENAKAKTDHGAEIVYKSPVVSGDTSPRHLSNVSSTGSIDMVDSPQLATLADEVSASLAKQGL
#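 Quantitative HTS: thioflavine S signal from ODS-induced tau filaments, excited at 450 nm, emission 510 nm. Conditions: 1 uM tau, 30 uM ODS, 15 h at 37 C, pH 7.4.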
# HBB splicing – hemoglobin beta splicing modulation. actives 0.06% (n = 65,000). HBB splicing reporter cell assay, activation; EGFP reporter with mutant IVS2-654 intron; response scale: normalised to 500 nM splice-correcting PNA. Potency, µM (titrated, usually from 46.1 µM), for the others: top-dose activation, hits mostly activators. AID 925; further: potency means the concentration at half of the fitted maximal effect; 0% is about no effect
#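 HeLa cells stably expressing EGFP interrupted by mutant beta-globin intron 2 (IVS2-654), 500/well in 2% FCS. Treated with compound for 2 days at 37C. Splicing correction scored as total well GFP intensity (488 nm excitation, 500-520 nm emission); 500 nM antisense PNA served as control.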
# An asterisk follows results filed as active; i = inactive; ? = inconclusive; / = no result shown; ! = not confirmed by another sample; [ ] = another dose, or the depositor's remark. Unless noted, the call rests on the fitted dose curve; in most records, active means well fitted curve in the direction sought with a large enough effect; inconclusive means small, poorly fitted or top-dose-only effect, or another doubt; inactive means no such curve, though single readings can be large; an effect the other way counts as inactive or inconclusive.
SMILES,Epigenetic mod,Hsp90 Hop PPI,ERK AVP inh,UbGFP stabilizer,Tau filament bind,HBB splicing
Nc1ncnc2c1nc(Sc1ccc(Cl)cc1)n2[C@@H]1O[C@H]2COP(=O)(O)O[C@@H]2[C@H]1O,0%,-1%,-17%,-2%,8%,-3%
COc1cc(/C=C/C(=O)CC(=O)/C=C/c2ccc(O)c(OC)c2)ccc1O,6%[20.6 µM],-5%,32µM*,/,325%,?
O=C1C=C(Nc2nc(C(=O)O)cc(=O)[nH]2)c2ccccc2C1=O,9%[9.22 µM],-4%[11 µM],4%[11.5 µM],-1%[9.17 µM],15%[11.4 µM],0%[9.22 µM]
[O-][N+]1=c2ccc(Nc3ccccc3)cc2=NC12CCCCC2,-2%,?,?,/,13µM*,3%[0.369 µM]
COc1cc(/C=C/c2ccccc2)oc(=O)c1,/,?,23%,/,2%,-1%
OC(COc1ccc2cc(Br)ccc2c1)CN1CCCC1 (stereo unspecified),0%,-5%,-19%,1%,88%,5%
Nc1c(OCC(=O)O)ccc2cc(S(=O)(=O)O)ccc12,2%[9.22 µM],-5%[11 µM],-1%[11.5 µM],7%[9.17 µM],5%[11.4 µM],3%[9.22 µM]
O=C(C[C@@H]1C=Cc2ccccc2N1C(=O)c1ccccc1)c1ccccc1,3%[9.22 µM],-5%[11 µM],13%[11.5 µM],-7%[9.17 µM],-7%[11.4 µM],0%[9.22 µM]
CN1CCc2c(sc(/N=C/c3cccs3)c2C(N)=O)C1,-5%,-7%,-3%,/,i,-1%[0.369 µM]
O=C(CSCc1nc2ccccc2[nH]1)N1CCN(c2cccc(Cl)c2)CC1,0%,-6%,25µM*,-3%,-10%,-1%[57.5 µM]
O=C(COC(=O)c1ccccn1)Nc1ccccc1Cl,-1%,-29%,-9%,1%,-9%,-1%[57.5 µM]
c1ccc(-c2oc3ncnc(NCCCn4ccnc4)c3c2-c2ccccc2)cc1,-2%,?,25µM*,0%,220%,0%
O=C(Nc1cccc(Oc2ccc3c(c2)C(=O)NC3=O)c1)c1ccco1,0%,-8%,-28%,0%,25µM*,2%
CN(C)C(=O)c1ccc(-c2ccc3ncnc(NCc4cccs4)c3c2)cc1,-3%[9.22 µM],-11%,32µM*,3%,-6%,-1%
CCc1ccc(C2CC(c3ccccc3)n3ncnc3N2)cc1 (stereo unspecified),/,-4%[2.3 µM],32µM*,-2%,-12%,0%
CCOc1ccc(N2C(=O)CC(/C=C3/N(C)c4ccccc4C3(C)C)C2=O)cc1 (stereo unspecified),6%,-20%,-9%,-17%,25µM*,-1%
O=C(c1cc2c(s1)-c1ccccc1OC2)N1CCN(c2ccccn2)CC1,-2%,4%,25µM*,-3%,265%,0%
CCCCCCCCCCCCCCCC(=O)OC(CO)CO,/,/,-3%,/,/,1%
O=c1c(-c2ccc(F)c(F)c2)nc2cncnc2n1Cc1ccc(F)cc1,-3%[9.22 µM],-12%,?,-9%,16µM*,0%
COc1ccccc1CNc1ccc(N2CCCCC2)cc1,-2%,?,16µM*,3%,10µM*,0%
CCOC(=O)c1ccc(NC(=O)c2ccc(CN3CCOCC3)cc2)cc1,0%,-4%,32µM*,2%,13%,-1%
O=c1c(O)c(-c2ccc(O)cc2)oc2cc(O)ccc12,0%[9.22 µM],5%,?,-5%,-27%,/
C[C@H](N)C1CCC(C(=O)Nc2ccncc2)CC1 (stereo partly specified),0%,-4%,-12%,-5%,-2%,-1%
C[C@@]12CCC(=O)C=C1CC[C@H]1[C@@H]2[C@@H](O)C[C@]2(C)[C@@H]1CC[C@@]2(O)C(=O)COC(=O)C1CCCC1,-3%[9.22 µM],3%[11 µM],0%[11.5 µM],-7%[9.17 µM],5%[11.4 µM],2%[9.22 µM]
CC(=O)C1=C(C)NC(SCC(=O)c2ccc(Cl)c(Cl)c2)=C(C#N)C1c1ccco1 (stereo unspecified),0%,-12%,-17%,-8%,1µM*,0%[9.22 µM]
SMILES,Epigenetic mod,Hsp90 Hop PPI,ERK AVP inh,UbGFP stabilizer,Tau filament bind,HBB splicing
Nc1ccc2c3c(cccc13)CC2,13µM*,/,/,/,/,/
O=C(Nc1cccc(C(=O)N2CCOCC2)c1)c1cncc(Br)c1,8%,-3%,-9%,0%,-18%,0%
O=C(CSc1nnc(C2CC2)n1Cc1ccccc1)c1cc2ccccc2o1,2%,-9%,-15%,7%,10µM*,0%[57.5 µM]
Cc1ccc(C)c(N(C)S(=O)(=O)c2cccc3nsnc23)c1,6%,-5%,17%,6%,?,-1%
O=C(O)CCCSc1ccccc1,5%[9.22 µM],1%[11 µM],20%[11.5 µM],3%[9.17 µM],8%[11.4 µM],5%[9.22 µM]
C[C@@H](N)/C(N)=N/O,3%[9.22 µM],-2%[11 µM],0%[11.5 µM],4%[9.17 µM],7%[11.4 µM],1%[9.22 µM]
Cc1ccccc1-c1nc(N2CCNCC2)c2ccccc2n1,-3%[9.22 µM],-1%,-12%,0%,-4%,-2%
COc1ccc2c(c1)CCc1c(-c3noc4c3CCc3cc(OC)ccc3-4)noc1-2,3%[9.22 µM],1%[11 µM],3%[11.5 µM],-3%[9.17 µM],6%[11.4 µM],1%[9.22 µM]
CCOC(=O)C1CCN(S(=O)(=O)c2cccc(-c3cn4ccccc4n3)c2)CC1,0%,-16%,?,/,9%,0%[0.369 µM]
Cn1cccc1-c1nc2ccc(NC(=O)c3cccs3)cc2[nH]1,2%,?,20µM*,4%,?,-1%
COc1cc2c(cc1OC)C1C(=O)c3ccc4c(c3OC1CO2)C=CC(C)(C)O4 (stereo unspecified),/,/,-21%,/,/,/
c1csc(-c2nc3nc4ccccc4nc3n2Cc2ccc3c(c2)OCO3)c1,-6%,29%,16%,-7%,3.2µM*,1%[1.84 µM]
NS(=O)(=O)c1ccc(N=Nc2cc3ccccc3c(C(=O)O)c2O)cc1,12%[9.22 µM],?,-26%[11.5 µM],9%[9.17 µM],1.3µM*,2%[9.22 µM]
CN1CCN(c2ccnc(-c3ccc(N(C)C)cc3)n2)CC1,-1%[9.22 µM],-4%,-12%,-2%,16%,-1%
O=C(CCCn1c(=O)[nH]c2ccccc2c1=O)N1CCN(c2ccccn2)CC1,/,-7%[2.3 µM],-10%,3%,-3%,0%
Nc1ccc(C(=O)C[C@H](N)C(=O)O)cc1O,-4%[9.22 µM],-4%[11 µM],11%[11.5 µM],-3%[9.17 µM],-9%[11.4 µM],-2%[9.22 µM]
O=C(Nc1ccc(CN2CCOCC2)cc1)c1cc2ccccc2o1,0%,-1%,25µM*,11%,1%,-3%
N#CC1=C(N)Oc2n[nH]c(-c3ccc(F)cc3)c2C1c1cccnc1 (stereo unspecified),2%,-6%,16µM*,8%,0%,-1%
CCOC(=O)C1CCN(S(=O)(=O)c2cccc(-c3cn4cccc(C)c4n3)c2)CC1,6%,-4%,20µM*,-3%,13%,3%[0.369 µM]
N#Cc1ccccc1-c1ccc2ncnc(NCc3cccs3)c2c1,0%[9.22 µM],-4%,-26%,-3%,350%,-4%

# High-throughput results deposited in PubChem BioAssay by National Center for Advancing Translational Sciences (NCATS).
